High-throughput results (PubChem)
This is a sample that favours compounds with a hit; in the whole collection about 2.9% have one here.
D3 ag: qHTS of D3 Dopamine Receptor Agonist: qHTS; 410,000 compounds, 0.58% hits; max activation, %; AID 652048, 2013; D3R DiscoveRx beta-arrestin cells, luminescence, 90 min; in the data active means max activation above about 30%; further: 0% is about no effect
Target sequence (P35462 whole entry, looked up): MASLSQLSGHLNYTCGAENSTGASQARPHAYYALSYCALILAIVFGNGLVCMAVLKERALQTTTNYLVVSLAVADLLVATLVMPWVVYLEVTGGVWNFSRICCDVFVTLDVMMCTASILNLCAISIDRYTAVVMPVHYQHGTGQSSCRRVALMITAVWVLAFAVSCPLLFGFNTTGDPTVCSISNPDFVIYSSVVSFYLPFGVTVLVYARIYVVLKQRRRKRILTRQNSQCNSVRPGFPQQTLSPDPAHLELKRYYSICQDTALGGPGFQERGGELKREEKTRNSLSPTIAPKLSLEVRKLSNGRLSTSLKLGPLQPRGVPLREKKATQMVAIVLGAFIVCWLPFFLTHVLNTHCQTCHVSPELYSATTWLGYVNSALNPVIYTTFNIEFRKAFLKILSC
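Agonist mode: compounds and dopamine controls were applied to plated cells for 90 min at 37 degrees C after an overnight attachment at 1500 cells/well. Luminescent read-out followed 30 - 60 minutes at room temperature with DiscoveRx detection reagent.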
B2AR arrestin: qHTS assay of beta-arrestin-biased ligands of beta2-adrenergic receptor. beta-arrestin recruitment to beta2AR, cell-based reporter. Potency, µM (highest dose often 46.1 µM), for inactives: top-dose activation, usual class: activators. 330,000 compounds, 0.02% hits. AID 492947, 2010; active means well fitted activation curve with a large enough effect; inconclusive means small, poorly fitted or top-dose-only effect;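 further: potency means the concentration at half of the fitted maximal effect; 0% = DMSO controls and full agonism = EC100 isoproterenol or metaproterenol; nearly all actives have a fitted effect of over 65% in size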
TSHR antagonist: Antagonists of the Thyroid Stimulating Hormone Receptor: HTS campaign. Thyrotropin receptor (Homo sapiens), P16473. TSHR-expressing cells, TSH-stimulated cAMP HTRF, 2 h; stronger effect = lower value. activity change, negative = inhibition, % at 11.5 µM. 330,000 compounds, 0.2% hits;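 active means activity change below a set negative limit, meaning inhibition stronger than a set level, cut at about -70% in these data; inconclusive means activity change between two set negative limits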; further: on the % scale 0 is the no-effect control and ±100 the full control effect
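Antagonism was scored as loss of TSH-driven cAMP in TSHR cells, stimulated with 4nM TSH (EC80) for 2 hours at 37 deg C and detected by homogeneous HTRF competition immunoassay.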
D3 antag: qHTS of D3 Dopamine Receptor Antagonist: qHTS. AID 652054, 2013. max response, negative = inhibition, %. D3R cells, DiscoveRx beta-arrestin luminescence, antagonist mode; stronger effect = lower value. D(3) dopamine receptor (Homo sapiens), P35462. 360,000 compounds, 2.5% hits; in the data active means max response below about -50%; inconclusive means no clear call, values can overlap the other calls; further: on the % scale 0 is the no-effect control and ±100 the full control effect
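Cells expressing the human receptor were seeded at 1500 cells/well, incubated overnight at 37 degrees C in 5% CO2, then exposed to library compounds with dopamine controls for 90 minutes at 37 degrees C before luminescent detection.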
* hit, by the source's call; u = inconclusive; x = not tested or not shown.

SMILES | D3 ag | B2AR arrestin | TSHR antagonist | D3 antag
Cc1ccc(Sc2c([N+](=O)[O-])c(=O)n(C)c3ccccc23)cc1 | -27 | 0% | -73* | -72*
CCOc1ccccc1NC(=O)c1ccc(CN2CCc3ccccc3C2)cc1 | -29 | 6% | -3 | -70*
COc1cc(Br)cc(/C=C/c2ccc3cccc(O)c3n2)c1OC | 12 | -1% | 11 | 19
COc1ccc(CCNC(=O)c2ccc3c(c2)N(Cc2cc(C)ccc2C)C(=O)c2ccccc2S3=O)cc1OC (stereo not given) | -4 | x | x | x
CC(=O)c1cccc(NC(=O)Nc2cccs2)c1 | -11 | 0% | -3 | -51*
COc1ccc(CN2C(=O)C(NC(=O)c3ccc(C)cc3)(C(F)(F)F)N=C2c2ccccc2)cc1 (stereo not given) | -8 | x | x | x
CCN(C(=O)CSc1nc2ccccc2nc1Cc1cccc(OC)c1)c1cccc(C)c1 | -16 | x | x | x
COC(=O)CCCCCn1c(-c2ccccc2)cn2c3c(=O)n(C)c(=O)n(C)c3nc12 | -12 | x | x | x
CCN(CC)CCN1C(=O)/C(=C\c2ccc(Cl)c([N+](=O)[O-])c2)SC1=Nc1ccc(OC)cc1 | -26 | 0% | -22 | -102*
CC(Sc1ncc(S(=O)(=O)c2ccc(C(C)C)cc2)c(N)n1)C(=O)Nc1ccccc1 (stereo not given) | 7 | x | x | x
C=CCN1CCc2cc(O)c(O)cc2C(c2ccccc2)C1 (stereo not given) | 139* | u | -15 | 32
CC(=O)C1=C(O)C(=O)N(CCc2c[nH]c3ccccc23)C1c1cccc(O)c1 (stereo not given) | 4 | 0% | 1 | u
CC(C)NCCOCCSc1ccc(Cl)cc1 | -9 | 1% | -5 | -84*
COc1ccc(CNC(=O)c2ccc(CN3C(=O)C(C)=C(c4ccc(C)cc4)S3(=O)=O)cc2)cc1 | -5 | x | x | x
Cc1ccc(-c2csc(NCCc3nc4cc(Cl)c(Cl)cc4n3CCCO)n2)cc1 | 70* | x | x | 5
CCOc1cc2c(cc1OCC)C(CC(=O)O)N(C(=O)Nc1ccc(Br)c(C)c1)CC2 (stereo not given) | -5 | x | x | x
O=[N+]([O-])c1ccc(O)c(/C=N/n2c(CO)nc3ccccc32)c1 | -17 | 0% | -2 | -54*
CCOC(=O)N1CCN(C(=O)c2oc3ccc(S(=O)(=O)N4CCCCC4)cc3c2C)CC1 | 44* | -3% | -3 | 18
CCN1CCc2c(sc(NC(=O)Cc3ccccc3)c2C(=O)OC)C1 | -18 | 3% | 4 | -103*
CCC(=O)Nc1ccccc1-c1nnn(CC(=O)N2c3ccccc3CC2C)n1 (stereo not given) | -11 | 0% | 3 | -17
Cc1ccc(-c2cn3c(n2)sc2cc(C(=O)NCc4cccs4)ccc23)cc1 | 6 | x | x | x
CCn1ccc2cc(S(=O)(=O)N3CCC(C(=O)NCc4cccc(C)c4)CC3)ccc21 | -5 | x | x | x
COc1cc(-c2nc(-c3cccc(C)c3)no2)cc(OC)c1OC | 58* | 0% | -19 | 40
CCOc1ccc(N2CC(NC(=O)CCc3ccccc3)CC2=O)cc1 (stereo not given) | 6 | x | x | x
CS(=O)(=O)N(CC(=O)NCC1CCCO1)c1cccc(Cl)c1 (stereo not given) | 3 | -2% | -19 | -8
SMILES | D3 ag | B2AR arrestin | TSHR antagonist | D3 antag
C=C(C)COc1cc2oc(=O)c(CC(=O)N3C[C@H]4C[C@@H](C3)c3cccc(=O)n3C4)c(C)c2cc1Cl | 33* | -1% | -10 | -21
Cc1cc(C(=O)NCCN2CCN(c3cccc(Cl)c3)CC2)n(-c2ccccc2)n1 | -3 | -1% | 19 | u
CCCOc1ccc(-c2nnc(-c3ccncc3)o2)cc1 | -4 | -1% | -12 | -71*
COC(C[C@@H]1O[C@H]1C(=O)COCc1ccccc1)OC | -15 | x | x | -27
NC(N)=NCCCC(NC(=O)c1ccccc1)C(=O)Nc1ccc([N+](=O)[O-])cc1 (stereo not given) | -44 | 1% | 3 | -94*
CCCCC(=O)Nc1ccc2c(c1)nc(CCN1CCN(c3ccccn3)CC1)n2C | 44* | 0% | 2 | -28
O=C(c1ccccc1)N(Cc1ccccc1)c1ccccn1 | -9 | 0% | 0 | -30
Cc1ccc(-c2ccc(/C=N/N=C3/NC(=O)C(CC(=O)O)S3)o2)c([N+](=O)[O-])c1 (stereo not given) | -3 | 0% | -72* | -79*
O=[N+]([O-])c1cccc(-c2ccc(/C=N/Nc3nc(N4CCCCC4)nc(N4CCCCC4)n3)o2)c1 | 52* | -1% | 4 | 108
O=C1c2ccccc2S(=O)(=O)c2cc(N3CCN(c4ccccc4)CC3)ccc21 | 52* | x | x | 78
Clc1ccc(SCCOCCN2CCCCCC2)cc1 | -8 | 0% | -2 | -115*
COc1ccc(C2c3cc(OC)c(OC)cc3CC(=O)N2c2cccc(C#N)c2)cc1 (stereo not given) | -17 | x | x | x
COc1ccc(OC)c(S(=O)(=O)NCCc2csc3nc(-c4ccccc4)nn23)c1 | 2 | x | x | x
COc1ccc(NC(=O)c2ccc(CN3CCc4ccccc4C3)cc2)cc1OC | -15 | -1% | -11 | -64*
COc1cccc(NC(=O)Cn2c(=O)n(CCc3ccccc3)c(=O)c3c4c(sc32)CN(C(C)=O)CC4)c1 | -7 | x | x | x
CCN(CC)S(=O)(=O)c1ccc2c(c1)c(=O)c(C(=O)N1CCN(c3ccc(OC)cc3)CC1)cn2C | -7 | x | x | x
COc1cccc(OC)c1OCCN1CCC(C(=O)NC(c2ccc3c(c2)OCO3)c2ccccn2)CC1 (stereo not given) | -29 | x | x | -78*
CC(C)Nc1cccnc1N1CCN(C(=O)c2cc3cc(NS(C)(=O)=O)ccc3[nH]2)CC1 | 0 | x | x | x
Cn1c(=O)n(Cc2ccc(F)cc2)c(=O)c2c1nc1n2CCCN1C1CCCCC1 | 1 | 0% | -11 | -99*
CCCC(=O)NC(=S)c1c(C)n(C)n(-c2ccccc2)c1=O | 38* | 0% | -3 | 72
CC(=O)N1c2c(cc(Br)cc2S(=O)(=O)NCc2ccc(C)cc2)CC1C (stereo not given) | -17 | 0% | -14 | u
O=C1c2cccnc2C(=O)N1Cc1ccc(S(=O)(=O)N2CCN(c3ccc(Cl)cc3)CC2)cc1 | 4 | -1% | -135* | 21
CCc1nnc(SCc2nc(-c3ccc(OC)cc3)oc2C)c2cc3sccc3n12 | 1 | x | x | x
CCCCC(=O)NC(c1ccc(Cl)cc1Cl)c1ccc2cccnc2c1O (stereo not given) | 33* | 0% | 18 | -9
O=[N+]([O-])c1cnc2ccccc2c1 | -24 | 0% | 2 | -16
COc1ccc(/C=C/C(=O)c2ccc([N+](=O)[O-])o2)cc1OC | -29 | 0% | -26 | u
CNCCC1Sc2ccccc2Oc2ccccc21 (stereo not given) | -12 | 0% | 6 | -4
CC(C)c1ccc(Nc2nc(N3CCOCC3)nc(N3CCOCC3)n2)cc1 | -10 | x | x | -74*
Cn1c(=O)[nH]c(=O)c2c1nc(N1CCOCC1)n2Cc1ccccc1 | -8 | x | x | x
